An excerpt weighted towards active compounds, which were near 2.4% of everything screened.
D2 ag-1: agonists of human D2 dopamine receptor (beta-arrestin); P14416; DiscoveRx PathHunter D2 beta-arrestin, luminescence, 90 min; 100% = 57 uM dopamine signal; activation, % (concentration not given with the values); 0.084% of 360,000 active; in the data active = activation above about 40%; inconclusive = between about 15% and that limit
Target sequence (P14416 whole entry, looked up): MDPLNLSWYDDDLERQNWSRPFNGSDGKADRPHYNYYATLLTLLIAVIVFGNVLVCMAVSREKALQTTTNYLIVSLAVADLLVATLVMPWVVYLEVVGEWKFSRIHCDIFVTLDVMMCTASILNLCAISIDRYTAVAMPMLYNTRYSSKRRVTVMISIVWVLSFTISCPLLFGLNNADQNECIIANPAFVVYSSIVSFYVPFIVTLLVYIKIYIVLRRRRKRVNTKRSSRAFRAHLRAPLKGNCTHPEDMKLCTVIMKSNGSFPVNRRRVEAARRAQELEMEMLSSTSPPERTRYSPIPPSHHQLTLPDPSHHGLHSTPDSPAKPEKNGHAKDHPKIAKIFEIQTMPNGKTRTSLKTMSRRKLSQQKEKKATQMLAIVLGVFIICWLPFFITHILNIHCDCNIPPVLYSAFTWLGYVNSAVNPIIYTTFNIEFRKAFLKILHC
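DiscoveRx PathHunter D2 beta-arrestin cells (2,100/well) attached overnight, then compound-stimulated 90 min at 37 C in HBSS/10 mM HEPES/0.1% Tween-20 buffer; beta-galactosidase complementation read by luminescence after 1 h at ambient temperature. Dopamine 57 uM final (EC100) as control.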
D2 PAM-1: positively modulates the human D2 dopamine receptor allosterically; P14416; HEK293 T-REx D2, calcium flux, EC20 dopamine potentiation; potentiation, % at 10 µM; 0.34% of 340,000 active;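 active = potentiation over 3 SD above the plate norm, cut at about 30% in these data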
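Cells plated with tetracycline inducer and held overnight at 30 C; calcium dye loaded 30–90 min at room temperature; baseline taken, compound added and read 180 s; EC20 dopamine then added and read 180 s.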
D2 PAM-2: potentiates the human D2 dopamine receptor allosterically; DiscoveRx D2 beta-arrestin cells, luminescence, 90 min; 100% = 57 uM dopamine signal; potentiation, % (concentration not given with the values); AID 624464; 0.23% of 360,000 active; P14416; in the data active = potentiation above about 50%; inconclusive = mostly about 30% to 49%
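PathHunter beta-arrestin assay in DiscoveRx D2 cells. Compounds were added with an EC20 of dopamine (50 nM final) for 90 min at 37 deg C. Luminescence was read 1 h after detection reagent, with 57 uM dopamine as the EC100 control.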
D2 ag-2: D2 dopamine receptor (human) agonism. 0.53% of 340,000 active. HEK293 T-REx D2 cells, calcium flux agonist mode. activation, % at 2 µM;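 active = activation over 3 SD above normal in the single-dose calcium agonist read, cut at about 30% in these data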
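Agonism is scored from calcium flux in a force-coupled, inducible HEK293 cell line expressing D2, read kinetically for 180 s after compound addition against dopamine controls.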
D2 antagonist: antagonizes the human D2 dopamine receptor. 2% of 340,000 active. AID 485344. P14416. HEK293 TREx D2 cells, calcium flux, dopamine EC80. inhibition, % at 10 µM; in the data active = inhibition above about 30%; inactive = below that, where a call was filed
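Calcium mobilization kinetics were recorded at 1 s intervals in tetracycline-induced HEK293 T-REx D2 cells, first for 180 s after compound addition and then 180 s after EC80 dopamine.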
Numbers stand for hits; i = inactive; ? = inconclusive; nt = no result given.

SMILES	D2 ag-1	D2 PAM-1	D2 PAM-2	D2 ag-2	D2 antagonist
O=C(COCc1cc(-c2ccc3c(c2)OCO3)on1)N1CCCCC1	i	i	i	i	78
O=C(Nc1ccccc1)N(Cc1c[nH]c2ccccc12)C1CCCCCC1	nt	i	nt	i	nt
O=C(COC(=O)C1CCN(c2ccc(C(F)(F)F)cn2)CC1)NCc1cccc(Cl)c1	i	i	i	i	34
Cc1sc2nc(CSC(C)C(=O)NC3(C#N)CCCCC3)[nH]c(=O)c2c1C (configuration not stated)	i	i	i	i	38.3
Cc1ccc(NC(=O)c2cnc(SCC(=O)N3CCOCC3)n(C)c2=O)cc1C	nt	i	nt	i	nt
CCOC(=O)c1cnc(-n2nc(C)cc2C)nc1NCCc1ccccc1	i	i	i	i	34.3
COc1cc(OC)cc(C(=O)Nc2ccc3c(c2)N(C2CCCC2)C(=O)c2ccccc2S3)c1	nt	i	nt	i	nt
O=C(COC(=O)c1ccc(O)cc1O)Nc1ncc(Cl)cc1Cl	i	i	i	i	31.1
CN(C)c1ccc(/C=C2\SC(=S)N(Nc3ncc(C(F)(F)F)cc3Cl)C2=O)cc1	i	i	i	45	i
COCCSc1nnc(NC(=O)c2ccc([N+](=O)[O-])cc2)s1	i	i	i	nt	nt
CCOCc1cc(=O)[nH]c(SC)n1	i	i	i	i	30
COc1cccc(CNS(=O)(=O)c2ccc(S(=O)(=O)N3CCCC3)cc2)c1	i	31.8	i	i	i
O=C(OCCN1C(=O)c2ccccc2C1=O)c1cc(S(=O)(=O)N2CCOCC2)ccc1Cl	i	i	i	i	i
CN=c1scc(C)n1/N=C/c1cc(Br)c(O)c(OC)c1	i	i	i	i	i
COc1ccc(CNC(=O)c2ccc(N3CCCC3)c(NC(=O)NCc3ccc(F)cc3)c2)cc1	nt	i	nt	i	nt
O=[N+]([O-])c1cc(-c2n[nH]c(-c3ccccc3)n2)cc([N+](=O)[O-])c1	i	i	53	i	i
CCCOc1ccc(Oc2nc(NCC(C)C)nc(N(C)C)n2)nn1	nt	i	nt	nt	nt
O=C(O)COc1ccc2occ(C(=O)c3ccccc3)c2c1	i	i	i	i	38
CCOc1cc(C(=O)OCc2cc(=O)n3nc(C4CC4)sc3n2)cc(OCC)c1OCC	nt	i	nt	i	nt
COc1ccc(CCNC(=O)CCSCc2ccccc2Cl)cc1OC	nt	i	nt	i	nt
Cc1oc2ccc(OS(C)(=O)=O)cc2c1C(=O)OC(C)C	i	nt	i	i	i
COc1ccccc1NC(=O)N1CCCC1	i	i	i	i	33
Cc1nnc(N2CCN(C(=O)Nc3cc(F)ccc3F)CC2)c2nn(-c3ccc(Cl)cc3)c(C)c12	nt	i	nt	i	nt
CN(C)S(=O)(=O)c1cccc(NC(=O)COC(=O)c2ccc([N+](=O)[O-])o2)c1	i	i	78	i	i
COc1ccc(C(=O)/C=C2\Sc3ccccc3N2C)cc1	i	i	i	i	40.5
SMILES	D2 ag-1	D2 PAM-1	D2 PAM-2	D2 ag-2	D2 antagonist
Cc1ccccc1/C(N)=N/OC(=O)/C=C/c1ccccc1	?	i	87	i	i
COC(=O)/C(=C/Nc1ccc(O)cc1)[N+](=O)[O-]	i	i	86	i	i
COC(=O)CCC(=O)OC1(C)C(=O)C=C2C=C(C3CC3)N(Cc3ccc4c(c3)OCO4)C=C2C1=O (configuration not stated)	i	i	73	i	i
CCn1cc(S(=O)(=O)CC(=O)Nc2ccc3c(c2)OCCO3)c2ccccc21	i	i	52.6	i	i
Nc1ccc(S(=O)(=O)c2cc(O)c3ccccc3c2O)cc1	?	nt	51.3	nt	nt
N#Cc1ccc(C(=O)CN2CCN(c3ccccc3)CC2)cc1	i	i	i	35.1	i
FC(F)Sc1ccc(NC(=S)NC2CCCCC2)cc1	i	i	i	i	i
Cc1ccc(CNC(=O)Cn2c(=O)cc(C(F)(F)F)c3c(C)nn(C)c32)cc1	nt	i	nt	i	nt
Fc1ccc(Nc2ncnc3c2nc2n3CCCCC2)c(F)c1	nt	i	nt	i	nt
COc1ccc(Cl)cc1NC(=O)c1noc2c1CCc1ccccc1-2	nt	i	nt	i	nt
